High-throughput results as filed in PubChem BioAssay.
HT1080NT lethal: kills 2HG-producing HT-1080-NT fibrosarcoma cells. HT-1080-NT fibrosarcoma viability, CellTiter-Glo ATP luminescence, 48 h. Potency, µM (series often up to 46.1 µM), inactives show top-dose activity, negative = less viability, actives largely listed as cytotoxic. 360,000 compounds, 1.6% hits;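 further: NT is the 2HG producing partner of a matched IDH1 knockdown line; potency means the concentration at half of the fitted maximal effect; 0% = DMSO-treated cells and -100% = media-only wells without cells; nearly all actives have a fitted effect of over 55% in size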
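Luminescent CellTiter-Glo readout after 48 hours of compound exposure at 37 degrees C defined viability of HT-1080-NT cells. Activity was normalized to DMSO wells and cell-free media wells; concentration-response curves were fitted and assigned curve classes.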
HT1080 IDH1KD tx: kills HT-1080 cells with IDH1 knockdown; 360,000 compounds, 2% hits; AID 686971; Potency, µM (series often up to 46.1 µM), without a hit: at the highest dose activity, negative = toxicity, usual class: cytotoxic; HT-1080 IDH1 knockdown viability, ATP luminescence, 48 h;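 further: potency means the concentration at half of the fitted maximal effect; 0% = DMSO wells and -100% = cell-free medium wells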
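Luminescent ATP read-out (CellTiter-Glo, 10 min at room temperature) after 48 h compound exposure at 37 °C gave viability of IDH1-knockdown HT-1080 cells. Activity was normalised to DMSO and cell-free wells, then fitted as concentration-response curves.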
DT40 TDP1 no CPT: qHTS for Inhibitors of human tyrosyl-DNA phosphodiesterase 1 (TDP1): qHTS in cells in absence of CPT. 420,000 compounds, 15% hits. Potency, µM (doses to about 46.2 µM), inactives show at the top dose activity change, negative = growth inhibition, actives largely listed as inhibitors. AID 686978, 2013. DT40 Tdp1-/- hTDP1 cells, no CPT, ATP luminescence, 48 h; further: potency means the concentration at half of the fitted maximal effect; nearly all actives have a fitted effect of over 55% in size
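DT40 Tdp1-/-;hTDP1 cells, no CPT (DMSO vehicle only), 400 cells/well; compounds pin-transferred; ≥48 hr, 37 °C; CellTiter-Glo 30 min RT dark, luminescence read.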
TDP1 cell CPT: DT40-hTDP1 cell growth loss with CPT; 420,000 compounds, 12% hits; AID 686979; chicken DT40 Tdp1-/-;hTDP1 cells + 20 nM CPT, ATP luminescence, 48 h; Potency, µM (titrated, usually from 46.2 µM), for inactives: at the top dose activity change, negative = growth inhibition, actives largely listed as inhibitors; further: potency means the concentration at half of the fitted maximal effect; nearly all actives have a fitted effect of over 55% in size
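Chicken DT40 Tdp1-/- cells stably complemented with human TDP1 were seeded at 400 cells/well in medium containing 20 nM camptothecin, exposed to pin-transferred compounds, and grown at 37 °C for at least 48 hr. Viability was read as ATP luminescence.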
IL-1B inflam inh: inflammasome signaling inhibition, IL-1 beta readout | activity change, % at 57.5 µM | 360,000 compounds, 4.7% hits | AID 743279 | THP-1 LPS/ATP IL-1B secretion, AlphaLISA, 16 h; stronger effect = lower value; in the data active means activity change below about -50%; inconclusive means mostly about -30% to -49%
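THP-1 cells pretreated 1 hr with compounds (up to 57.5 uM final), then stimulated with LPS (250 ng/mL final) plus ATP (1.25 mM final); secreted IL-1B measured by AlphaLISA after 16 hr, decreased signal indicating inhibition.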
* marks the source's active call; other numbers are inactive results; ? = inconclusive; / = no result given; ! = not confirmed by another sample. Compounds with a hit are over-represented: about 19% of the library has one in this group of screens. Unless noted, the call rests on the fitted dose curve; in most records, active means well fitted curve in the direction sought with a large enough effect; inconclusive means small, poorly fitted or top-dose-only effect, or another doubt; inactive means no such curve, though single readings can be large; an effect the other way counts as inactive or inconclusive. Unless noted, on the % scale 0 is the no-effect control and ±100 the full control effect.

SMILES	HT1080NT lethal	HT1080 IDH1KD tx	DT40 TDP1 no CPT	TDP1 cell CPT	IL-1B inflam inh
COC(=O)Sc1nc(N2CCOCC2)c2c(c1C#N)CC(C)(C)OC2	-6%	0%	?	26µM*	-20
COc1ccc(/C=C/c2cc(-c3ccc(C)cc3)o[n+]2C)cc1	15µM*	6.5µM*	0.26µM*	0.26µM*	-120*
CCn1c(NC(=O)C2CCCCC2)nc2ccccc21	-11%	-26%	13µM*	18µM*	-12
CCS(=O)(=O)NCc1ccc2c(c1)cc(C)n2C	8%	0%	1%	13%	-19
O=C(NC(c1ccc(F)cc1)c1ccc2ccccc2n1)C1CCN(CCOc2ccc(F)cc2)CC1 (configuration not stated)	?	9.2µM*	8.2µM*	8.2µM*	?
COc1ccc(NC(=S)NC(=O)/C=C/c2ccco2)cc1	-19%	-21%	?	?	-2
COc1ccc(NC(=O)CCSc2ccc(C)cc2)cc1S(=O)(=O)Nc1ccccc1Cl	-11%	-10%	13µM*	?	24
COc1cc(/C=C/c2cc(OC(C)=O)c3ccccc3n2)c(OC(C)=O)c([N+](=O)[O-])c1	-5%	-11%	?	?	6
CCCCCCN1C2=NCCN2c2ccccc21	-8%	-8%	?	?	-21
O=[N+]([O-])c1ccc(Nc2ccccc2O)c([N+](=O)[O-])c1	2%	2%	?	?	49
Cc1ccc(N2CCC(N3CCN(C)C(CCO)C3)CC2)cc1 (configuration not stated)	1%	-2%	-4%	16%	8
CN(C)S(=O)(=O)c1cccc(NC(=O)c2ccc3c(c2)OCCO3)c1	2%	-1%	15µM*	15µM*	-3
Cc1cc(O)c(C(c2cccc(F)c2)N2CCN(c3ccccc3)CC2)c(=O)n1Cc1ccco1 (configuration not stated)	/	/	-17%	-24%	/
O=C(COc1cc(F)ccc1[N+](=O)[O-])Nc1ccc(N2CCCCC2)cc1	0%	-23%	?	?	-67*
COc1ccc(CCNC(=O)CCS(=O)(=O)c2cc(Br)cc3c2N(C(C)=O)CC3)cc1OC	/	/	-13%	-1%	/
O=C(O)c1cc([N+](=O)[O-])ccc1C(=O)Nc1ccccc1	6%	0%	2%	16%	12
O=[N+]([O-])c1nn(-c2ccccc2)n(O)c1=NC1CCN(Cc2ccccc2)CC1	2%	1%	9.2µM*	3.3µM*	?
COc1ccc(/C=C/C(=O)NCC2Cc3cc(Cl)cc(-c4ncccn4)c3O2)cc1 (configuration not stated)	/	/	-15%	-6%	/
CCn1c(=O)n(CC)c2cc(N3CCCC3)c(NC(=O)c3ccc(F)cc3)cc21	1%	-2%	18µM*	23µM*	49
COCC(C)NS(=O)(=O)c1ccccc1 (configuration not stated)	-4%	5%	-3%	-23%	2
COc1ccc(-n2cc3ccc([N+](=O)[O-])cc3n2)cc1	-9%	-11%	29µM*	?	-5
COc1ccc(CNCCC(c2ccc(OC)cc2)c2ccccc2OC)cc1 (configuration not stated)	15µM*	21µM*	6.5µM*	18µM*	-83*
COc1ccccc1C1Nc2cccc3cccc(c23)N1	-2%	-5%	21µM*	15µM*	-24
COc1cccc(NC(=O)CSc2nc3ccccc3nc2N2CCCC2)c1	-28%	?	?	?	-15
N#C/C(=C\c1ccc(N2CCOCC2)cc1)c1ccccc1	?	-23%	15µM*	21µM*	?
SMILES	HT1080NT lethal	HT1080 IDH1KD tx	DT40 TDP1 no CPT	TDP1 cell CPT	IL-1B inflam inh
COc1ccc(CN(C)C(=O)[C@H]2O[C@@H](n3ccc(N)nc3=O)[C@H](O)[C@@H]2O)cc1OC	8%	3%	8%	6%	2
CCc1ccc2c(c1)C1(NN=C(c3ccc(C)cc3)S1)C(=O)N2 (configuration not stated)	?	21µM*	8.2µM*	16µM*	-100*
Cc1nc(NCc2ccccn2)c2c3c(sc2n1)CCCC3	-25%	-21%	21µM*	?	-54*
Cc1ccc(C)c(-c2nnc(NC(=O)CCS(=O)(=O)c3ccccc3)o2)c1	2%	-12%	?	?	6
CC(C)/C=N/Nc1nc(-c2ccc(Br)cc2)cs1	-19%	-3%	16µM*	23µM*	-29
COC(=O)[C@@]12C[C@@H](CC(=O)NCCCCc3ccccc3)C(=O)N(Cc3ccc4c(c3)OCO4)C1=CCC(C)(C)C2	?	?	13µM*	?	-76*
COc1ccc(NC(=O)C2(S(=O)(=O)c3ccc(C)cc3)CC2)cc1	0%	4%	-10%	-7%	-11
COCCOc1cc(NC(=O)c2cccc(OC)c2)c(Cl)cc1Cl	8%	-3%	?	-7%	3
Cc1ccc(CN(CC(=O)NC(C)(C)C)C(=O)CNC(=O)c2cccs2)cc1	-13%	-2%	-16%	10%	-8
O=S(=O)(NC1CCN(Cc2ccccc2)CC1)c1cccc2cccnc12	?	?	18µM*	?	-2
CCCC(=O)Nc1nc2c(s1)CC(C(C)(C)C)CC2 (configuration not stated)	/	/	21µM*	18µM*	/
CCCCN(C(=O)c1ccccc1OCc1ccc(F)cc1)c1c(N)n(CCC)c(=O)[nH]c1=O	1%	-12%	?	18µM*	6
CCCCCCCNC(=O)C1(CC2CC(c3cccc(Br)c3)=NO2)CCNCC1 (configuration not stated)	?	?	16µM*	13µM*	-102*
C/C(=N\NC(=O)COc1ccccc1-c1ccccc1)c1ccc(O)cc1O	-2%	?	?	21µM*	169
O=C(CSC1=NS(=O)(=O)c2ccccc21)Nc1ccccc1	-2%	-2%	2.6µM*	1.8µM*	-16
O=C(c1cnc(N2CCCCC2)c2ccccc12)N1CCN(c2ccccc2F)CC1	/	/	?	16µM*	/
CCOc1ccc2nc(NC(=O)c3cnc(C)cn3)sc2c1	-17%	-13%	21µM*	15µM*	-10
